The values that follow come from PubChem BioAssay (Tox21).

The nature of test [1]: qHTS assay to identify small molecule antagonists of the thyroid receptor (TR) signaling pathway - cell viability counter screen (AID 743064). Further: nearly all actives have a fitted effect of over 50% in size. Further: potency means the concentration at half of the fitted maximal effect. The procedure, abridged:
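Plate GH3.TRE-Luc cells; incubate 4 h at 37 °C; add compound, then T3 to 1 nM final; incubate 23.5 h; add CellTiter-Fluor; incubate 30 min at 37 °C, 5% CO2; read fluorescence.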
Background: Quantitative high-throughput screening tests each substance at several concentrations.

Test [2] in a line: qHTS assay to identify small molecule antagonists of the thyroid receptor (TR) signaling pathway (AID 743065). Further: nearly all actives have a fitted effect of over 55% in size. Further: potency means the concentration at half of the fitted maximal effect. The procedure, abridged:
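GH3.TRE-Luc rat pituitary cells (two TREs driving luciferase) were dosed with compound, then stimulated with 1 nM T3 (final) for 23.5 h at 37 C. ONE-Glo luminescence was the read-out, with CellTiter-Fluor fluorescence as the cytotoxicity counter-screen.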

Test [3] deals with thyroid hormone receptor (rat, GH3 cells). The test can be described thus: qHTS assay to identify small molecule agonists of the thyroid receptor (TR) signaling pathway (AID 743066; calls by dose curve; further: potency means the concentration at half of the fitted maximal effect).
Test [4] is described as follows: qHTS assay to identify small molecule antagonists of the estrogen receptor alpha (ER-alpha) signaling pathway - cell viability counter screen (AID 743074; calls by dose curve; further: nearly all actives have a fitted effect of over 45% in size).
Test [5] concerns the target Estrogen receptor (Homo sapiens) (UniProt P03372). The test is described as follows: qHTS assay to identify small molecule agonists of the estrogen receptor alpha (ER-alpha) signaling pathway (AID 743075; calls by dose curve).
Test [6] has the same target. The test is described as follows: qHTS assay to identify small molecule agonists of the estrogen receptor alpha (ER-alpha) signaling pathway using the BG1 cell line (AID 743079). Further: nearly all actives have a fitted effect of over 20% in size. Further: potency means the concentration at half of the fitted maximal effect.
The nature of test [7]: qHTS assay to identify small molecule antagonists of the estrogen receptor alpha (ER-alpha) signaling pathway using the BG1 cell line (AID 743080; calls by dose curve;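 further: BG1 cells stimulated with 17beta-estradiol alongside compound; nearly all actives have a fitted effect of over 25% in size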; further: potency means the concentration at half of the fitted maximal effect). The essentials: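 After 5 days in phenol-red-free 10% charcoal-stripped FBS medium, BG1-Luc-4E2 cells were seeded, left 24 h at 37 C, co-treated with compounds and 17beta-estradiol for 21.5 h, then assayed for viability and luciferase.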

Test [8] in a line: qHTS assay to identify small molecule antagonists of the estrogen receptor alpha (ER-alpha) signaling pathway using the BG1 cell line - cell viability counter screen (AID 743081).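 Further: compound given together with 17beta-estradiol as the ER stimulus; series mostly up to about 70 µM; nearly all actives have a fitted effect of over 45% in size.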
The target of test [9] is Aromatase (Homo sapiens) (UniProt P11511). The test can be described thus: qHTS assay to identify aromatase inhibitors (AID 743083). Further: nearly all actives have a fitted effect of over 55% in size. Further: potency means the concentration at half of the fitted maximal effect.
The target in test [10] is Estrogen receptor (Homo sapiens) (UniProt P03372). The test can be described thus: qHTS assay to identify small molecule antagonists of the estrogen receptor alpha (ER-alpha) signaling pathway (AID 743069; active means well fitted curve in the direction sought with a large enough effect in the signal ratio in the repeat runs, not every such curve was filed as active; the % refers to the signal ratio). The procedure, abridged:
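In this cell-based reporter format, GripTite HEK293 cells harbouring ER-alpha-UAS-bla were grown overnight with 2% charcoal-stripped FBS, dosed with DMSO-dissolved compounds, then challenged with 17beta-estradiol. After 18 hr at 37C, beta-lactamase activity was detected by FRET fluorescence.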

Values joined by “and” are separate entries in the source; they are usually repeats but may differ in a detail not shown here. Identical values can stand only once. Records with an inconclusive call do not appear. Some structures have more than one record in an assay (separate samples or runs), and their calls can disagree. Active and inactive are the calls of the source. Unless noted, the call rests on the fitted dose curve; in most records, active means well fitted curve in the direction sought with a large enough effect in the repeat runs; inconclusive means weak or mixed curves; inactive means no such curve, though single readings can be large; an effect the other way counts as inactive or inconclusive.

Chain of Aromatase (Homo sapiens) (P11511 whole entry, looked up): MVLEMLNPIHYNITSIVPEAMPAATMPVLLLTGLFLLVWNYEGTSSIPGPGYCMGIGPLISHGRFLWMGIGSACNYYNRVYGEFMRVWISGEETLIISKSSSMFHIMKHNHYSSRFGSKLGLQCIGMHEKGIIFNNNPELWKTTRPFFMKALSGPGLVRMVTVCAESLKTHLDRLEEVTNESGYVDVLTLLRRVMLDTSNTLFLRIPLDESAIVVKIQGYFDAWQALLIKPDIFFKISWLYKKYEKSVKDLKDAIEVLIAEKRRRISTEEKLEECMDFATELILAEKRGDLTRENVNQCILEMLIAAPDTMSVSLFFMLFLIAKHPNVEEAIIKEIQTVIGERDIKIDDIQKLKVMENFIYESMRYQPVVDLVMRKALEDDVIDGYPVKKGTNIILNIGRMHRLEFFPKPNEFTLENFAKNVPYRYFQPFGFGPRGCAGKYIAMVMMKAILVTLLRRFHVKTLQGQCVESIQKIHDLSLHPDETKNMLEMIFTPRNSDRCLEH
Chain of Estrogen receptor (Homo sapiens) (P03372 whole entry, looked up): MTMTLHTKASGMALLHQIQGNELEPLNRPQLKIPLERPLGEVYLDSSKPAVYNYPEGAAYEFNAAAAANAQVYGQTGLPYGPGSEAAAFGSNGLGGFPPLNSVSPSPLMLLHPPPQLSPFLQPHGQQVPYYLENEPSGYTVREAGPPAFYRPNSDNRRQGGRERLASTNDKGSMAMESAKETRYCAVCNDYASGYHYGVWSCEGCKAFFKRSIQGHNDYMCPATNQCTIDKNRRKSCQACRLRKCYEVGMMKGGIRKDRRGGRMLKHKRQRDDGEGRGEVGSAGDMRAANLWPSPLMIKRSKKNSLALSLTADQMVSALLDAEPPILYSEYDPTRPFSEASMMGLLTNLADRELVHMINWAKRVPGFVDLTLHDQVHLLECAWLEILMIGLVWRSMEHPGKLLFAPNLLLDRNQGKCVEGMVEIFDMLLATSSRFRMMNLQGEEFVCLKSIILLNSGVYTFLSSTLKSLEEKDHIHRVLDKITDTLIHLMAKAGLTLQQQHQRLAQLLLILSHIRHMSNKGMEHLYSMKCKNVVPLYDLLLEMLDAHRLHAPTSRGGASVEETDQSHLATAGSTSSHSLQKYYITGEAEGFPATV

With `Nc1c(Br)cc(Br)c2c1C(=O)c1ccccc1C2=O`, the Potency entry in test [1], in test [2], in test [3], in test [4], in test [5] and in test [6] was “inactive” in each case. Also, the Potency result in [7], in [8] and in test [9] was “inactive” throughout.
Turning to `C=C(Cl)Cl`, the Potency entry in [1], in test [2], in test [3], in test [4], in test [5] and in test [6] was “inactive” in each case. Also, the Potency entry in test [7], in [8] and in test [9] was “inactive” throughout.
For the compound `CCCCC1C(=O)NC(=O)N(C2CCCCC2)C1=O` (stereo unspecified), the Potency entry in test [1], in test [2], in test [3], in test [4], in [5] and in [6] was “inactive” each time. Also, the Potency entry in test [7], in test [8] and in test [9] was “inactive” in each case.
For `OCC1CO1` (stereo unspecified), the Potency entry in [1], in test [2], in test [3], in test [4], in test [5] and in [6] was “inactive” throughout. The Potency entry in test [7], in [8] and in test [9] was “inactive” in each case.
Regarding `CCC(C)(C)c1ccc(O)c(C(C)(C)CC)c1`, the Potency in [1] was 12.1 µM (active) and 13.7 µM (active); in [2], 12.1 µM (active) and 12.2 µM (active); in test [7], 61.1 µM (active); in test [9] it was 60.4 µM (active) and 30.6 µM (active). Besides, the Potency entry in [3], in test [10], in test [4], in test [5] and in [6] was “inactive” each time.
Take `COc1cc(C[C@@H](C)N)c(OC)cc1Br`: the Potency in test [1] was 62.8 µM (active); in test [2] it was 56 µM (active). In addition, the Potency entry in test [3], in test [10], in test [5], in test [6], in [7] and in test [8] was “inactive” each time.
As for `COCc1cnc(C2=NC(C)(C(C)C)C(=O)N2)c(C(=O)O)c1` (stereo unspecified), the Potency entry in test [1], in [2], in [3], in test [4], in test [5] and in test [6] was “inactive” throughout. The Potency entry in test [7], in test [8] and in test [9] was “inactive” throughout.
Turning to `Clc1ccc2ccccc2c1`, the Potency result in test [1], in test [2], in [3], in [10], in [4] and in [5] was “inactive” throughout. In addition, the Potency entry in test [7], in [8] and in [9] was “inactive” in each case.
On to `COC1CC(=C(c2cccs2)c2cccs2)C[N+](C)(C)C1` (stereo unspecified), for which the Potency entry in [1], in test [2], in test [3], in test [10], in test [4] and in [5] was “inactive” each time. The Potency entry in [7], in [8] and in test [9] was “inactive” in each case.
Regarding `Cc1nc2ccccc2c(=O)n1-c1ccccc1Cl`, the Potency in [1] is 30 µM (active); in test [6], 33.6 µM (active). Further, the Potency result in [2], in test [3], in test [10], in [5], in test [7] and in test [9] was “inactive” in each case.
For `C1CCNCC1`, the Potency entry in test [1], in test [2], in test [3], in [10], in test [4] and in test [7] was “inactive” throughout. In addition, the Potency result in test [8] and in [9] was “inactive” each time.
Take `CC(C)c1ccc(NC(=O)N(C)C)cc1`: the Potency entry in test [1], in test [2], in test [3], in test [10], in test [4] and in test [5] was “inactive” throughout. Moreover, the Potency entry in test [8] and in [9] was “inactive” each time.
As for `CC(C)(C)N(NC(=O)c1ccc(Cl)cc1)C(=O)c1ccccc1`, the Potency in test [1] is 3.42 µM (active). Moreover, the Potency result in test [2], in test [3], in [10], in [4], in [5] and in test [7] was “inactive” throughout. Besides, the Potency result in [9] was “inactive”.
With `Nc1cccc2ccccc12`, the Potency entry in test [1], in [2], in [3], in test [10], in test [5] and in test [6] was “inactive” each time. Further, the Potency entry in test [7], in test [8] and in [9] was “inactive” throughout.
For `CC(=O)OC(c1ccccc1)C(Cl)(Cl)Cl` (stereo unspecified), the Potency entry in test [1], in test [2], in test [3], in [10], in [4] and in test [5] was “inactive” each time. Also, in test [8], the Potency result is “inactive”. The Potency in test [7] is 68.6 µM (active).
With `NC(=O)CF`, the Potency result in test [1], in test [2], in test [3], in test [4], in [5] and in test [6] was “inactive” throughout. Also, the Potency entry in test [7], in test [8] and in test [9] was “inactive” in each case.
For the compound `O=C(Cl)OCCOCCOC(=O)Cl`, the Potency result in test [1], in test [2], in test [10], in test [5], in test [6] and in [7] was “inactive” throughout. In addition, the Potency result in test [8] and in test [9] was “inactive” each time. The Potency in test [3] was 27.3 µM (active).
On to `CCC1(CC)C(=O)NC(=O)NC1=O`, for which the Potency entry in [1], in [2], in test [3], in test [4], in [5] and in test [6] was “inactive” each time. Besides, the Potency entry in [7], in [8] and in [9] was “inactive” each time.
As to `C=CCOCC1CO1` (stereo unspecified), the Potency entry in [1], in test [2], in [3], in test [4], in test [5] and in [6] was “inactive” in each case. Also, the Potency result in test [7], in [8] and in test [9] was “inactive” throughout.
For `O=P(OCC(Br)CBr)(OCC(Br)CBr)OCC(Br)CBr` (stereo unspecified), the Potency in test [1] was 43.8 µM (active) and 51.7 µM (active); in test [2] it was 27.7 µM (active) and 23.1 µM (active); in test [9] it was 61.9 µM (active). Also, the Potency result in test [3], in test [4], in [5], in [6], in test [7] and in test [8] was “inactive” in each case.
For the compound `CC[N+]1(CCOC(=O)C(O)(c2ccccc2)c2ccccc2)CCCCC1`, the Potency entry in test [1], in [2], in test [3], in test [10], in test [4] and in test [7] was “inactive” throughout. In addition, the Potency entry in [8] and in test [9] was “inactive” in each case. Besides, in test [6], the Potency was 8.41 µM (active).
For the compound `Nc1ccc2c(c1)Cc1ccccc1-2`, the Potency result in test [1], in test [2], in [3], in test [10], in test [4] and in [8] was “inactive” throughout. Further, the Potency entry in test [9] was “inactive”. Moreover, the Potency in test [6] was 4.3 µM (active).
With `CC(C)(c1ccccc1)c1cc(-n2nc3ccccc3n2)c(O)c(C(C)(C)c2ccccc2)c1`, the Potency result in [1], in test [2], in test [3], in [4], in [5] and in [6] was “inactive” throughout. Also, the Potency result in test [7], in [8] and in test [9] was “inactive” each time.
For `O=C=NC1CCCCC1`, the Potency result in test [1], in [2], in test [3], in test [10], in test [4] and in test [5] was “inactive” in each case. Besides, the Potency entry in [8] and in test [9] was “inactive” throughout. For the same compound, in [6], the Potency is 12.2 µM (active).
Take `O=CC=O`: the Potency result in test [1], in test [2], in test [3], in test [4], in test [5] and in [7] was “inactive” in each case. The Potency result in [8] and in test [9] was “inactive” in each case. For the same compound, the Potency entry in [6] was “inactive and 28.1 µM (active)”.
`Cc1nnc(-c2ccccc2)c(=O)n1N`: the Potency entry in test [1], in test [2], in [3], in [10], in test [4] and in test [7] was “inactive” in each case. For the same compound, the Potency entry in test [8] and in [9] was “inactive” in each case.
